TWEAK Fn14 block = TWEAK-Fn14 signaling inhibition. 360,000 compounds, 2% hits. TWEAK-stimulated Fn14 reporter cells, luciferase luminescence, 8 h. inhibition, % at 10 µM; in the data active = inhibition above about 50%
HSP90 refold inh = inhibitors of HSP90 luciferase refolding in rabbit reticulocyte lysate; luciferase refolding luminescence, 3 h; inhibition, % at 5.6 µM; 290,000 compounds, 0.91% hits; AID 1789;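 active = inhibition above the screen-wide mean plus 3 SD, computed separately per campaign, cut at about 16% in these data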;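 note: 0% = DMSO wells and 100% = 60 µM geldanamycin wells; inhibitors lower the luminescence because luciferase stays unfolded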
TROY NFkB inh = blocks TROY-dependent signaling in reporter cells; Q293 LMP1-TROYcd NF-kB luciferase reporter, 4 h; 360,000 compounds, 0.98% hits; inhibition, % at 10 µM;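 active = compounds whose plate-normalised and pattern-corrected inhibition of the luciferase reporter signal at the single screening dose is 50% or more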
LGR2 inh = blocks bursicon-induced cAMP signaling via Drosophila LGR2 | HEK293 LGR2, CRE-luciferase, bursicon-stimulated, 4 h | inhibition, % at 9.99 µM | 380,000 compounds, 0.35% hits;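 active = drop in luminescence signal, shown as inhibition above about 50% in the replicate tests, limit read from the data, passing the limit was not always enough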;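 note: agonist challenge used bursicon conditioned medium at about half maximal strength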
An asterisk follows results filed as active; nt = no result given. Shown are actives, neighbours in structure and some others; about 2.2% of the full set was active somewhere.

SMILES | TWEAK Fn14 block | HSP90 refold inh | TROY NFkB inh | LGR2 inh
Cc1cccc(N=C2NN=C(c3c(C)[nH]c4ccccc34)CS2)c1 | 15 | -2 | 17 | -1
O=C(O)CSCC(=O)Nc1ccc(Cl)cc1C(F)(F)F | -49 | 2 | 3 | -8
CCC(C)c1ccc(S(=O)(=O)N2CCN(C(=O)COc3ccc4c(C)cc(=O)oc4c3)CC2)cc1 (stereo not drawn) | 58* | 1 | nt | nt
CCC(=O)Nc1ccc2c(c1)C(=O)N(C)C[C@H](OC)[C@@H](C)CN(C(=O)c1ccccc1F)[C@H](C)CO2 | nt | nt | nt | 2
Cc1ccc(C(=O)OC2OC(=O)C(Cl)=C2N2CCOCC2)cc1 (stereo not drawn) | 58* | 13 | 21 | 23
COc1cc(N=c2c([N+](=O)[O-])nn(-c3ccc4c(c3)OCCO4)n2O)cc(OC)c1 | 41 | 12 | 53* | -3
CC(C)(C)/C(O)=C/c1nc2ccccc2[nH]c1=O | 75* | -3 | 82* | -4
CN(C)c1ccc(-c2cc(O)c3ncccc3c2)cc1 | -71 | nt | -56 | -26
O=C(NCC1CCCO1)c1cccc2c1C(=O)c1ccc(N3CCC(Cc4ccccc4)CC3)cc1S2(=O)=O (stereo not drawn) | 90* | nt | 56* | nt
COc1ccc(-c2nn(-c3ccccc3)cc2C(=O)NC(=S)NNC(=O)c2ccncc2)cc1 | 60* | 4 | 35 | 26
O=C(COC(=O)c1nc(Cl)c(Cl)c(Cl)c1Cl)NCc1ccccc1 | 85* | nt | 32 | -20
CC1CCCC(NC(=O)CCNC(=O)c2ccc([N+](=O)[O-])cc2)C1C (stereo not drawn) | 76* | -1 | -20 | 1
COc1ccc2cc3cc(C(=O)NCCN4CCN(c5ccccc5F)CC4)oc3nc2c1 | 67* | 1 | 60* | nt
COc1ccc(-c2cc(=O)oc3c(C)c(OCC(=O)N(C)C)ccc23)cc1 | -23 | 0 | -2 | -8
CC=Cc1ccc2n(c1=O)C[C@H]1[C@H](CO)[C@@H](C(=O)NCc3ccc(F)cc3)N(C)[C@@H]21 (mixture of isomers) | nt | nt | nt | 5
COc1ccc(NC(=O)Nc2cccc3c2O[C@H](CN(C)S(=O)(=O)c2ccc(F)cc2)[C@H](C)CN([C@@H](C)CO)C3=O)cc1 | nt | nt | nt | -4
COc1ccc(C(=O)Nc2ccc(-c3ccc(C)o3)cc2)cc1S(=O)(=O)N1CCOCC1 | 82* | -5 | 51* | nt
COc1ccc(C(=O)CC(Sc2ccccc2N)c2ccc(OC)cc2)cc1 (stereo not drawn) | 80* | nt | 13 | 68*
C[C@H](CO)N1C[C@H](C)[C@@H](CN(C)Cc2ccc(-c3ccccc3)cc2)Oc2ccc(NC(=O)Nc3ccccc3)cc2C1=O | nt | nt | nt | 0
NC(=O)c1ccc(NC(=O)Nc2ccc3c(c2)OCO3)cc1 | 0 | 2 | -33 | -9
C[C@H]1CN([C@@H](C)CO)C(=O)c2ccccc2-c2ccccc2CO[C@@H]1CN(C)C(=O)Nc1ccccc1 | nt | nt | nt | -4
Nc1ncc([N+](=O)[O-])c(Oc2ccccc2F)n1 | 26 | 2 | 16 | 1
Cn1nnnc1Sc1ncnc2scc(-c3ccc[nH]3)c12 | 70* | nt | -1 | 45
COc1ccc(CN(C)C[C@H]2OCCCC[C@H](C)Oc3ccc(NS(=O)(=O)c4ccc(C)cc4)cc3C(=O)N([C@H](C)CO)C[C@H]2C)cc1 | nt | nt | nt | -13
CC(=NNc1nc2ccccc2s1)c1ncccn1 | 31 | nt | -8 | -44
SMILES | TWEAK Fn14 block | HSP90 refold inh | TROY NFkB inh | LGR2 inh
COc1ccccc1NC(=O)N[C@H]1CC[C@@H](CCNS(=O)(=O)c2ccccc2)O[C@@H]1CO | nt | nt | nt | -14
COc1ccc(NC(=O)CSc2cc(C)nc3c(-c4ccccc4)cnn23)cc1 | 22 | 1 | 56* | nt
O=C(C[C@H]1CC[C@H]2[C@@H](COC[C@@H](O)CN2S(=O)(=O)c2cccc(Cl)c2)O1)N1CCCCC1 | nt | nt | nt | -13
O=C(COC(=O)c1cc([N+](=O)[O-])ccc1Cl)NC1CCCC1 | 20 | -4 | -8 | 4
CCCNS(=O)(=O)c1ccc(CCC(=O)Nc2cc(Cl)ccc2Oc2ccccc2)cc1 | 66* | 5 | 25 | nt
COc1cc(/C=N/NC(=O)COc2cccc(F)c2)ccc1OS(=O)(=O)c1ccc(C)cc1 | 51* | 4 | 28 | 21
C=C(C)COc1ccc2c(CC)cc(=O)oc2c1 | -22 | -1 | -22 | -6
Cc1noc(C)c1NC(=O)Nc1ccc2c(c1)C(=O)N([C@H](C)CO)C[C@H](C)[C@H](CN(C)S(=O)(=O)c1ccc(Cl)cc1)OCCCC[C@H](C)O2 | nt | nt | nt | -14
O=c1c(Br)ccc(Br)cc1Br | 104* | nt | -34 | 19
C=C1C(C(=O)N2CCOCC2)C1C(=O)N1CCOCC1 (stereo not drawn) | 78* | 1 | 57* | -5
CC(=O)Nc1ccc(NC(=O)c2nc(S(=O)(=O)Cc3cccc(C)c3)ncc2Cl)cc1 | 70* | 2 | 75* | -39
O=c1[nH]c(-c2ccccc2)cnc1-c1ccccc1 | 73* | nt | -21 | -23
Cc1noc(C)c1NC(=O)Nc1ccc2c(c1)C(=O)N([C@H](C)CO)C[C@@H](C)[C@@H](CN(C)C(=O)Nc1ccc(C(F)(F)F)cc1)OCCCC[C@@H](C)O2 | nt | nt | nt | 6
NNc1nc2ccccc2c(=O)n1Cc1ccccc1 | 74* | 7 | -53 | -36
CCOC(=O)C1CCN(CC(=O)Nc2c(C(=O)OC)[nH]c3ccc(Cl)cc23)CC1 | 64* | 1 | 48 | nt
COc1cc(OC)c(C(=O)O/N=C(\N)c2ccccn2)cc1OC | -24 | -5 | -26 | -19
CCOc1cccc(/C=N/NC(=O)c2ccc3c(c2)OCCO3)c1O | -21 | -3 | -26 | 2
COc1ccccc1Nc1nc(-c2sc(NC(=O)c3ccco3)nc2C)cs1 | 23 | 12 | 8 | 0
Cc1nc(NC(=O)c2ccco2)sc1-c1csc(Nc2ccc(Cl)cc2Cl)n1 | 2 | 9 | -39 | -23
COc1cc(C(=O)O/N=C(\N)c2cccc([N+](=O)[O-])c2)cc(OC)c1OC | 62* | 0 | -1 | 4
CC(=O)c1cc(-c2ccccc2)n(CCC(=O)NC2CCCC2)c1C | 5 | 3 | -12 | nt
Oc1ccc(-c2cc(-c3ccc(O)cc3)nc(-c3ccccc3)n2)cc1 | 44 | 0 | 54* | 12
C[C@@H]1CN([C@@H](C)CO)C(=O)Cc2cc(NC(=O)NC3CCCCC3)ccc2O[C@H]1CN(C)C(=O)Nc1ccc2c(c1)OCO2 | nt | nt | nt | -4
C[C@@H]1CN([C@H](C)CO)C(=O)c2cc(NC(=O)Nc3cccc4ccccc34)ccc2O[C@@H](C)CCCCO[C@H]1CN(C)S(=O)(=O)c1ccccc1 | nt | nt | nt | 0
CCc1nc(SCC(=O)N2CCN(c3ccccc3)CC2)c2c(=O)n(C)c(=O)n(C)c2n1 | nt | -2 | nt | nt
COc1ccc(C(=O)Oc2cc(/C=N/NS(=O)(=O)c3ccccc3)ccc2OC)cc1 | -6 | 3 | -2 | nt
Cc1cc(C(F)(F)F)c(C#N)c(SCC(=O)Nc2nc3cc(Br)ccc3s2)n1 | 79* | -3 | 72* | -31
CCOc1ccc(S(=O)(=O)Nc2ccc(C(=O)N(CC)CC(=O)NCc3cccs3)cc2)cc1 | 74* | nt | 1 | -5
